Compound activity: PubChem, several laboratories
PLCb3 inh: human PLC-beta3 inhibitors, primary screen, biochemical, fluorescence; Purified PLC-beta3, fluorogenic substrate; inhibition, % at 12.2 µM; 370,000 compounds, 0.18% hits; in the data active means inhibition above about 11%;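 further: 0% = median of compound wells on plate and 100% = full blocker control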
NPR2 activator: human GC-B receptor activators, primary screen, HEK293 GC-B cells, cGMP TR-FRET, EC30 CNP. 0% at EC30 CNP, 100% saturating CNP. activation, % at 10 µM. 370,000 compounds, 0.11% hits. AID 1920062, 2024;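 active means activation at 10 µM reaching about 35% in either raw or pattern-adjusted values, limit read from the data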
PLCg1 inh: PLC-gamma1 enzyme inhibitors, primary screen, biochemical, fluorescence, purified enzyme. 1-phosphatidylinositol 4,5-bisphosphate phosphodiesterase gamma-1 (Homo sapiens), P19174. fluorogenic substrate. inhibition, % at 12.2 µM. 370,000 compounds, 0.84% hits; in the data active means inhibition above about 9.5%
NPR1 activator: GC-A stimulated cGMP production enhancers – HEK293 GC-A cells, cGMP TR-FRET, EC30 ANP, primary screen | 0% at EC30 ANP, 100% saturating ANP | activation, % at 10 µM | 370,000 compounds, 0.14% hits; in the data active means activation above about 40%
Rce1 inh: yeast Rce1p protease inhibitors, primary screen, biochemical, fluorescence, cell-free homogeneous; CAAX prenyl protease 2 (Saccharomyces cerevisiae (strain ATCC 204508 / S288c)), Q03530; calls only; yeast membranes, quenched prenylated peptide cleavage fluorescence; AID 2563, 2010; 290,000 compounds, 0.27% hits;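 active means fall in fluorescence gain of 50% or more versus controls, with final raw signal at or below 3038400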;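 further: plate controls were neutral control wells for no effect and wells lacking membranes for full effect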
Target sequence (Q03530 whole entry, looked up): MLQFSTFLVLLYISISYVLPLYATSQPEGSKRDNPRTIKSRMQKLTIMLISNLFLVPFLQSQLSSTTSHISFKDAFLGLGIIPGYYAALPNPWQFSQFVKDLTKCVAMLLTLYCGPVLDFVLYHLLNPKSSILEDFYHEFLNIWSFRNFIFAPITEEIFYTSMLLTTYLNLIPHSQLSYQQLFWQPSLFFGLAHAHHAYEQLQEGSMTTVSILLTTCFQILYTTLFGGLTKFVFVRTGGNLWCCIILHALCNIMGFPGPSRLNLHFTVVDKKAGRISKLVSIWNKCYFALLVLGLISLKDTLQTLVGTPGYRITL
M18AAP inhibitor: PfM18AAP inhibitors, malaria aminopeptidase, primary screen, biochemical, QFRET, recombinant enzyme | M18 aspartyl aminopeptidase (Plasmodium falciparum 3D7) | H-Glu-NHMec fluorogenic cleavage | inhibition, % at 7.35 µM | 290,000 compounds, 1.2% hits;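 active means inhibition above the campaign mean inhibition over all tested compounds plus 3 SD, cut at about 28% in these data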;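 further: 0% = plate median of test compound wells and 100% = 2 mM ZnCl2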
Starred values were filed as active, the others as inactive; i = inactive; nt = no result shown; + = active, no number. Compounds with a hit are over-represented: about 2.2% of the library has one in this group of screens.

SMILES	PLCb3 inh	NPR2 activator	PLCg1 inh	NPR1 activator	Rce1 inh	M18AAP inhibitor
CCC(=O)NNc1nc2c(C)cc(C)cc2s1	-6	1	0	0	i	58*
C/C(Cl)=C/Cn1c(SCC(C)C)nc2c1c(=O)[nH]c(=O)n2C	1	-8	4	2	i	nt
C=CCN(C(=O)[C@@H](C)[C@@H](O)c1ccc(C(C)=O)cc1)c1ccccc1	-3	2	-2	1	nt	nt
CCOC(=O)/C(=C\c1cccc(O)c1)c1nc2sc(C)c(C)c2c(=O)[nH]1	-6	-2	-5	-20	i	29*
COc1cccc(C(=O)NNC2=CC(=O)CC(C)(C)C2)c1	-71	-1	-60	2	i	31*
COc1cccc(/C=N/N2CCOCC2)c1O	3	7	1	3	i	-9
COc1ccc(OCC(=O)Nn2c(-c3ccc(OC)cc3)nc3ccccc3c2=O)cc1	0	0	1	1	i	5
O=C1CN=CN=CN1c1ccc(Cl)cc1Cl	-1	7	5	2	i	40*
CC1(C)Cc2c(sc3ncnc(NN)c23)CO1	-7	1	0	-4	i	30*
COC1C=COC2(C)Oc3c(C)c(O)c4c(O)c(c(CN5CCN(C)CC5)c(O)c4c3C2=O)NC(=O)C(C)=CC=CC(C)C(O)C(C)C(O)C(C)C(OC(C)=O)C1C (stereo not given)	-46	2	-31	-2	nt	nt
COc1cccc(C2CC(=O)C3=C(C2)Nc2ccccc2N(C(=O)CCC(=O)O)C3c2ccc(F)cc2)c1 (stereo not given)	-78	-1	-43	0	+	4
O=C1OCCC1Sc1nc(-c2ccccc2)cs1 (stereo not given)	2	12	2	72*	i	3
CCn1c(COc2cccc(C)c2)nnc1SCC(=O)NC1CCCC1	-7	-3	1	-1	+	4
O=[N+]([O-])c1cccc(N/N=C/c2cccc(O)c2O)c1	-3	-3	2	-2	i	42*
COC(=O)NNC(=O)COc1ccc(Br)c(C)c1	4	2	3	-2	i	-6
CCOC(=O)Cc1c(C)nc(N)[nH]c1=O	-2	-2	1	0	i	-2
CCOC(=O)N(C)[C@H]1C[C@H]2c3[nH]c4c(-c5ccc6c(c5)OCO6)cccc4c3CCN2C(=O)[C@H]1[C@H](C)O	-19	-7	-16	-7	nt	nt
CC1=NN(c2ccccc2)C(=O)C1C=Nc1ccc(N(C)C)cc1 (stereo not given)	-13	-4	-3	-5	nt	31*
Cc1cc(SCCC(=O)O)nc2ccccc12	3	-12	-2	2	i	30*
COCCNC(=O)C(c1ccc(C)cc1)N(Cc1ccccc1)C(=O)CCC(=O)Nc1ccccn1 (stereo not given)	-10	-4	0	-2	i	2
COC(=O)[C@@]12CCCCC3=C1N(CCC3)C(=O)[C@H]2CC(=O)N1CCN(C(=O)C2CC2)CC1	2	3	4	2	nt	nt
CN1CCN2c3ccccc3CC(C#N)(C#N)C2C1 (stereo not given)	8	2	1	1	nt	nt
Cc1ccc(-c2c(C(=O)N/N=C/c3cccc(Cl)c3)nnn2-c2nonc2N)cc1	-8	-5	-2	1	+	3
CC(C)C[C@H](NC(=O)c1[nH]cnc1C(=O)N[C@@H](C)C(=O)OCc1ccccc1)C(=O)OCc1ccccc1	1	6	11*	-1	nt	nt
COC[C@@H]1CCCN1c1ccc2c(c1)O[C@H]1CCN(C1)S2(=O)=O	3	8	-3	1	nt	nt
Cc1ccccc1C1CCC2(CCC(=O)N2CC[C@@H](O)c2ccccc2)CC1 (stereo not given in full)	-2	-5	0	-4	nt	nt
O=C(NCC1CCN(C(=O)C(=O)c2cccs2)CC1)c1ccc2c(c1)OCO2	2	1	1	0	nt	nt
C=CCC(CC(O)COCCC)C(=O)NNC(=S)Nc1ccccc1 (stereo not given)	0	3	1	-1	i	30*
